Assay outcomes from PubChem.
GLS inhibitor: qHTS for Inhibitors of Glutaminase (GLS); Glutaminase kidney isoform, mitochondrial (Homo sapiens), O94925; GLS enzymatic activity, qHTS titration; Potency, µM (series often up to 45.5 µM), inactives show top-dose activity change, negative = inhibition, usual class: inhibitors; 0.21% of 410,000 active; AID 624170, 2012; note: % is set by controls: 0 for no effect and ±100 for the full control effect
Target sequence (O94925 whole entry, looked up, canonical isoform): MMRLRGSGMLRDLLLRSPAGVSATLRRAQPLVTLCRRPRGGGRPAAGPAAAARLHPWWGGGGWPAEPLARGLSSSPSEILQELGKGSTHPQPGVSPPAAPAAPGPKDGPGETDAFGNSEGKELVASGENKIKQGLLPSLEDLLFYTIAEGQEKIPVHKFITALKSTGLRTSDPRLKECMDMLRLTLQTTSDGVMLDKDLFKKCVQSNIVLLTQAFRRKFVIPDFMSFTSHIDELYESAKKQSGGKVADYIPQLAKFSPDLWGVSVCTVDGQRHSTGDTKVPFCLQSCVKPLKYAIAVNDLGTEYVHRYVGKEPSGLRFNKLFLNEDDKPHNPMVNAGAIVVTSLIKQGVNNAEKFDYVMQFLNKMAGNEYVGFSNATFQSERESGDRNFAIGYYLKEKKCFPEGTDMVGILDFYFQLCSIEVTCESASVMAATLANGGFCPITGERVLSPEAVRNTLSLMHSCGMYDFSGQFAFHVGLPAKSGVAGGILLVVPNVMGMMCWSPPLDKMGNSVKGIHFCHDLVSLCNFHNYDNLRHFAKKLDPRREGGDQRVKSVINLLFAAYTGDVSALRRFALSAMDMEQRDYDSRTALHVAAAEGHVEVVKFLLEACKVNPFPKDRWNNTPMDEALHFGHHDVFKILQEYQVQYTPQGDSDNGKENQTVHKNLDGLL
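Read-out is an Amplex red fluorescence increase coupled through glutamate oxidase and HRP, measured before and after 30 min room-temperature incubation. hKGA is in 45 mM KH2PO4 (pH 8.2) with 0.02% Tween-20; glutamine added as 1mM solution.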
JMJD2A Tudor: qHTS Assay for Inhibitors of JMJD2A-Tudor Domain | AlphaScreen JMJD2A-Tudor / H3K4me3 peptide binding | Potency, µM (series often up to 114 µM), inactives show at the highest dose activity change, negative = inhibition, usual class: inhibitors | 4.4% of 390,000 active | AID 504339, 2011; note: % is set by controls: 0 for no effect and ±100 for the full control effect; nearly all actives have a fitted effect of over 50% in size
BAZ2B inh: qHTS Assay for Inhibitors of BAZ2B; Bromodomain adjacent to zinc finger domain protein 2B (Homo sapiens), Q9UIF8; AlphaScreen BAZ2B-H3K14Ac peptide displacement; Potency, µM (doses to about 114 µM), for inactives: at the top dose activity change, negative = inhibition, most hits filed as inhibitors; 4.4% of 360,000 active; AID 504333, 2011; note: % is set by controls: 0 for no effect and ±100 for the full control effect; nearly all actives have a fitted effect of over 60% in size
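AlphaScreen luminescence quantifies BAZ2B engagement of H3K14Ac peptide; the protein and biotinylated peptide are both at 50 nM final, buffer PBS pH 7.4 with 0.01% Tween-20, all steps at room temperature.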
G9a inh: qHTS Assay for Inhibitors of Histone Lysine Methyltransferase G9a; G9a H3K9 monomethylation, AlphaScreen, 2 h; AID 504332, 2011; Potency, µM (doses to about 102 µM), inactives show at the top dose activity, negative = inhibition, hits mostly inhibitors; 8.8% of 350,000 active; note: % is set by controls: 0 for no effect and ±100 for the full control effect; nearly all actives have a fitted effect of over 75% in size
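Readings reflect AlphaScreen signal from monomethyl-H3K9 antibody detection. HMT at 20 nM; substrate b-H3K9 500 nM; cofactor SAM 20 uM; 2 h RT reaction; compounds tested as titrations in qHTS with 15 min preincubation.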
HP1b binding inh: HTS for Inhibitors of HP1-beta Chromodomain Interactions with Methylated Histone Tails; AlphaScreen HP1-beta / biotin-H3K9me3 peptide binding; Potency, µM (titrated, usually from 114 µM), for inactives: at the top dose activity change, negative = inhibition, usual class: inhibitors; 0.56% of 390,000 active; AID 540317, 2011; note: nearly all actives have a fitted effect of over 70% in size
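AlphaScreen: HP1-beta (50 nM) preformed 30 min with biotin-H3(1-18)K9me3 peptide (50 nM) in PBS pH 7.4, 0.01% Tween-20. Compound added for 30 min at RT, then streptavidin donor/nickel chelate acceptor beads (10 ug/mL) for 30 min.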
Active calls of the source: *; [ ] = another dose, or the depositor's remark. An excerpt weighted towards active compounds, which were near 10% of everything screened. Calls come from the whole dose curve; as a rule, active = well fitted curve in the direction sought with a large enough effect; inconclusive = small, poorly fitted or top-dose-only effect, or another doubt; inactive = no such curve, though single readings can be large; an effect the other way counts as inactive or inconclusive. Potency is the fitted concentration of half-maximal effect.

Results for O=C1CCSc2cccc3cccc(c23)N1 ?
GLS inhibitor: -3%; JMJD2A Tudor: -8%; BAZ2B inh: -24%; G9a inh: -32%[59 µM]; HP1b binding inh: 5%

What do the screens show for `NC1=NC(=O)/C(=C/c2cn(Cc3ccccc3)c3ccccc23)S1`?
GLS inhibitor: -2%; JMJD2A Tudor: -35%; BAZ2B inh: inconclusive; G9a inh: 50µM*; HP1b binding inh: 1%

How did O=NC1=C(c2c(O)[nH]c3ccccc23)CCCC1 do in these assays?
GLS inhibitor: inconclusive; JMJD2A Tudor: -15%; BAZ2B inh: -6%; G9a inh: inconclusive; HP1b binding inh: 12%

How did CCCCOc1ccccc1C1NC(=O)NC(C)=C1C(=O)OCc1ccco1 (stereo not given) do in these assays?
GLS inhibitor: 35%; JMJD2A Tudor: -23%; BAZ2B inh: 6%; G9a inh: 22µM*; HP1b binding inh: 15%

How did CCOC(=O)OCC(=O)C1(O)CCC2C3CCC4=CC(=O)CCC4(C)C3C(O)CC21C (stereo not given) do in these assays?
GLS inhibitor: -9%; JMJD2A Tudor: -8%; HP1b binding inh: 47%

Results for COc1cc(/C=C2\SC(=S)N(N3CCOCC3)C2=O)cc(OC)c1OC ?
GLS inhibitor: -4%; JMJD2A Tudor: -19%; BAZ2B inh: 12%; G9a inh: 13µM*; HP1b binding inh: 10%

How did Fc1cnc(N2CCN(c3ccccc3)CC2)nc1N1CCN(c2ccccc2)CC1 do in these assays?
GLS inhibitor: -1%; JMJD2A Tudor: -27%; BAZ2B inh: inconclusive; G9a inh: 50µM*; HP1b binding inh: 0%

What do the screens show for `COc1ccc(Cn2cc3c(-c4ccc(F)cc4)nnc-3c3cc(OC)c(OC)cc32)cc1`?
GLS inhibitor: -3%; JMJD2A Tudor: -17%; BAZ2B inh: 0%; G9a inh: 34%[59 µM]; HP1b binding inh: 38%

Results for O=C(CN1CCN(c2ccc(F)cc2)CC1)N1N=CCC1c1ccccc1 (stereo not given) ?
GLS inhibitor: 33%; JMJD2A Tudor: -13%; BAZ2B inh: -7%; G9a inh: 23%; HP1b binding inh: 16%

Results for Cc1ccc(/C=C/C(=O)NCc2ccccn2)o1 ?
GLS inhibitor: inconclusive; JMJD2A Tudor: 50µM*; BAZ2B inh: 45µM*; G9a inh: inconclusive; HP1b binding inh: inconclusive

What do the screens show for `C/C(=N\NC(=O)C1CCCN(S(=O)(=O)c2ccccc2)C1)c1ccncc1` (stereo not given)?
GLS inhibitor: 13%; JMJD2A Tudor: 3%; BAZ2B inh: -5%; G9a inh: 14%[59 µM]; HP1b binding inh: 48%

What do the screens show for `O=S1(=O)Nc2c(ccc3cccnc23)-c2ccccc21`?
GLS inhibitor: -2%; JMJD2A Tudor: 5.6µM*; BAZ2B inh: 6.3µM*; G9a inh: -54%[59 µM]; HP1b binding inh: 29%

How did COc1cccc(C(=O)CSc2nccn2C)c1 do in these assays?
GLS inhibitor: 0%; JMJD2A Tudor: -10%; BAZ2B inh: -9%; G9a inh: 50µM*; HP1b binding inh: 5%

What do the screens show for `CN(NC(=S)Nc1ccc(OC(F)F)cc1)C(=S)Nc1ccc(OC(F)F)cc1`?
GLS inhibitor: inconclusive; JMJD2A Tudor: -9%; BAZ2B inh: -5%; G9a inh: inconclusive; HP1b binding inh: -4%

Results for Cc1ccc(Nc2nc(C(=O)NCc3ccco3)cs2)cc1 ?
GLS inhibitor: 9%; JMJD2A Tudor: inconclusive; BAZ2B inh: inconclusive; G9a inh: inconclusive; HP1b binding inh: -5%

Results for COc1ccc2c(c1)[n+](=O)c(C(C)=O)c(C)n2[O-] ?
GLS inhibitor: -10%; JMJD2A Tudor: -17%[11.4 µM]; BAZ2B inh: -7%; G9a inh: 28µM*; HP1b binding inh: inconclusive

How did CN(C)C(=O)c1ccc(NC(=O)c2cc(-c3ccco3)nc3ccccc23)cc1 do in these assays?
GLS inhibitor: -14%; JMJD2A Tudor: 40µM*; BAZ2B inh: -15%; G9a inh: 72%; HP1b binding inh: inconclusive

How did CCOC(=O)c1c(C)nc2c3ccccc3ccn12 do in these assays?
GLS inhibitor: 4%; JMJD2A Tudor: 10%; BAZ2B inh: 7%; G9a inh: 3%[59 µM]; HP1b binding inh: 22%

What do the screens show for `Cc1ccc(Nc2nnc(SC/C(O)=C(\C#N)c3nc4ccccc4[nH]3)s2)c(C)c1`?
GLS inhibitor: 6%; JMJD2A Tudor: -32%; BAZ2B inh: 5%; G9a inh: 7.1µM*; HP1b binding inh: 2%

How did O=C(NC1CCCC1)c1cc(-c2ccccc2Cl)on1 do in these assays?
GLS inhibitor: 1%; JMJD2A Tudor: 5%; BAZ2B inh: 10%; G9a inh: 9%; HP1b binding inh: 56%

How did Cc1cccc2c1-c1sc(C(=O)Nc3ccccc3N3CCN(C)CC3)cc1CO2 do in these assays?
GLS inhibitor: -8%; JMJD2A Tudor: inconclusive; BAZ2B inh: 45µM*; HP1b binding inh: -7%

How did COc1ccc(C)cc1S(=O)(=O)NC1CCCCC1C (stereo not given) do in these assays?
GLS inhibitor: 2%; JMJD2A Tudor: -11%; BAZ2B inh: 12%; G9a inh: 0%[59 µM]; HP1b binding inh: inconclusive

What do the screens show for `COc1cc(CNC(=O)Nc2nc(C(N)Cc3ccc(C(F)(F)F)cc3)cs2)cc(OC)c1OC` (stereo not given)?
GLS inhibitor: 8%

What do the screens show for `CCN1CCn2c3c(c4cccc(C)c42)CCCC31` (stereo not given)?
GLS inhibitor: 6%; JMJD2A Tudor: inconclusive; BAZ2B inh: inconclusive; G9a inh: 71µM*; HP1b binding inh: -7%

What do the screens show for `O=C(c1ccc(COCC(F)(F)F)cc1)N1CCN(c2ccccn2)CC1`?
GLS inhibitor: -1%; JMJD2A Tudor: -5%; BAZ2B inh: 0%; G9a inh: 6%; HP1b binding inh: 45%

Results for O=C1c2ccccc2C(=O)c2c(O)c(O)cc(O)c21 ?
GLS inhibitor: inconclusive; JMJD2A Tudor: 22µM*; G9a inh: inconclusive; HP1b binding inh: 11µM*

Results for O=C(NCc1n[nH]c(=S)n1-c1ccc(F)cc1)c1ccco1 ?
GLS inhibitor: -4%; JMJD2A Tudor: 22µM*; BAZ2B inh: -7%; G9a inh: 22µM*; HP1b binding inh: 28%

What do the screens show for `Cc1nonc1N1CCN(Cc2cn[nH]c2-c2ccc3c(c2)OCO3)CC1`?
GLS inhibitor: 0%; JMJD2A Tudor: -22%; BAZ2B inh: -3%; G9a inh: 9%; HP1b binding inh: 26%

How did COc1ccccc1C(=O)COC(=O)c1cc([N+](=O)[O-])ccc1N1CCOCC1 do in these assays?
GLS inhibitor: 4%; JMJD2A Tudor: -34%; BAZ2B inh: -23%; G9a inh: inconclusive; HP1b binding inh: -7%
